According to PubChem BioAssay (NCI):
Compounds without any hit were thinned out: in the full panel of roughly 79,000, 15% have a hit. Values without a mark were called inactive. Calls of active or inactive are those of the source. Cut-off read from the data, not from the text of the source: active = growth inhibition above about 70%; inactive = the rest.

Assay: NCI Yeast Anticancer Drug Screen. Data for the mec2-1 strain (AID 157)
Conditions: S. cerevisiae mec2-1 strain, at 50.0 µM (retest, dose inferred, filed as 5.0), hits give high values
In short: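 Compounds were applied to mec2-1 yeast cells. Their growth was then compared with that of vehicle-treated cultures to give growth inhibition.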

Question: With `CC(=O)NNc1nc(C)c(C(=O)NNC(=O)C(=O)Nc2c(C)cccc2C(C)C)s1` as the compound, how does the growth inhibition read?
Answer: 88% (active)

Question: Which growth inhibition does the source give for `COc1cc(C2CC(=O)c3ccccc3O2)ccc1O` (configuration not stated) here?
Answer: 99% (active)

Question: Which growth inhibition does the source give for `CCC1CCC2C3CC=C4CC(OC(C)=O)C(N)CC4(C)C3CCC12C` (configuration not stated) here?
Answer: 94% (active)

Question: With `COc1ccccc1C1c2cc3c(cc2OC(N2CCOCC2)C1C)OCO3` (configuration not stated) as the compound, how does the growth inhibition read?
Answer: 9%

Question: For `O=C1C=C/C(=C(/c2ccc(O)c(O)c2)c2ccccc2S(=O)(=O)O)C=C1O`, which growth inhibition is on record?
Answer: -25%

Question: With `N#CSC#Cc1ccc(C#CSC#N)cc1` as the compound, how does the growth inhibition read?
Answer: 96% (active)

Question: Which growth inhibition does the source give for `Cc1c2ccccc2c(CCl)c2ccc3ccccc3c12` here?
Answer: 99% (active)

Question: For `Oc1ccc(C(=C(Br)c2ccccc2)c2ccc(O)cc2)cc1`, which growth inhibition is on record?
Answer: 99% (active)

Question: For `Clc1ccc(/C=N/Nc2c3ccccc3nc3ccccc23)c(Cl)c1`, which growth inhibition is on record?
Answer: 87% (active)

Question: With `CCCC#CCCOC(=O)c1cc([N+](=O)[O-])cc([N+](=O)[O-])c1` as the compound, how does the growth inhibition read?
Answer: 99% (active)

Question: Which growth inhibition does the source give for `CCOc1ccc2c(c1)n([O-])c1ccccc1[n+]2=O` here?
Answer: 99% (active)

Question: Which growth inhibition does the source give for `COc1ccc(/C(Cl)=C(\c2ccc(OCCN(C)C)cc2)c2ccc(OC(=O)C(C)(C)C)cc2)cc1` here?
Answer: 17%

Question: With `CCCCCCCCCCCCCCCCSC(=NC)NC` as the compound, how does the growth inhibition read?
Answer: 99% (active)

Question: With `N#Cc1ccc(Oc2nc3ccccc3nc2-c2ccccc2)cc1` as the compound, how does the growth inhibition read?
Answer: 39%

Question: Which growth inhibition does the source give for `Cc1ccc2c(c1)nc1n2C(N)=Nc2ccccc2S1` here?
Answer: 28%

Question: With `COc1cc(NCc2ccc3nc(-c4ccccc4)c(N)nc3c2)cc(OC)c1OC` as the compound, how does the growth inhibition read?
Answer: -12%

Question: Which growth inhibition does the source give for `O=C(OCCC1CCCCC1)c1cc([N+](=O)[O-])cc([N+](=O)[O-])c1` here?
Answer: 76% (active)
